An excerpt weighted towards active compounds, which were near 2.4% of everything screened.
D2 PAM-1 – potentiates the human D2 dopamine receptor allosterically; DiscoveRx D2 beta-arrestin cells, luminescence, 90 min; 100% = 57 uM dopamine signal; potentiation, % (concentration not given with the values); hit rate 0.23% among 360,000; in the data active = potentiation above about 50%; inconclusive = mostly about 30% to 49%
Target sequence (P14416 whole entry, looked up): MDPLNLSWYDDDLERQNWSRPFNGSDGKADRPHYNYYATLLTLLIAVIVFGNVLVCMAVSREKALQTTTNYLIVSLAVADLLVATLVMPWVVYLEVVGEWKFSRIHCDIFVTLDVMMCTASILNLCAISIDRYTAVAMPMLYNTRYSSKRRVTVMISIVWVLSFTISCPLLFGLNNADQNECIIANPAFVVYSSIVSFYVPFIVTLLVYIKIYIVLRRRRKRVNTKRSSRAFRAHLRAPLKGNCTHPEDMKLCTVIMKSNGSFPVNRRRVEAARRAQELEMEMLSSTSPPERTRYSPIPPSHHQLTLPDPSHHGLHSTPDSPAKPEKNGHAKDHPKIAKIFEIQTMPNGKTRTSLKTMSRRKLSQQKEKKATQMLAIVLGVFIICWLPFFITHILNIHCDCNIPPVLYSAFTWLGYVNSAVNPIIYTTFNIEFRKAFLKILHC
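D2 cells co-treated with compound plus 50 nM dopamine (EC20) for 90 min at 37 deg C to detect potentiation. Beta-arrestin recruitment was read as enzyme-fragment luminescence after 1 h at ambient temperature. Full response was set by 57 uM dopamine.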
D2 ag-1 – activates the human D2 dopamine receptor. activation, % (concentration not given with the values). hit rate 0.084% among 360,000. AID 624465. DiscoveRx PathHunter D2 beta-arrestin, luminescence, 90 min; 100% = 57 uM dopamine signal; in the data active = activation above about 40%; inconclusive = between about 15% and that limit
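Agonist mode: compounds alone added to overnight-plated D2 PathHunter cells for 90 min at 37 C, with 57 uM final dopamine (EC100) defining full response. Beta-arrestin recruitment detected by chemiluminescent reagent, read after 1 h at ambient temperature.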
D2 ag-2 – agonists of human D2 dopamine receptor. HEK293 T-REx D2 cells, calcium flux agonist mode. activation, % at 2 µM. hit rate 0.53% among 340,000. AID 485358. P14416;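 active = activation over 3 SD above normal in the single-dose calcium agonist read, cut at about 30% in these data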; note: 0% is about no effect
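Calcium-flux readout, 1 cycle/sec over 180 s following compound pin transfer, in inducible HEK293 Trex D2 cells (force-coupled); dopamine controls included. Positive calcium responses during this window marked compounds as potential agonists.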
D2 PAM-2 – positive allosteric modulators of human D2 dopamine receptor. HEK293 T-REx D2, calcium flux, EC20 dopamine potentiation. hit rate 0.34% among 340,000. potentiation, % at 10 µM;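 active = potentiation over 3 SD above the plate norm, cut at about 30% in these data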; note: 0% is about no effect
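Potentiation of an EC20 dopamine calcium response is measured in a force-coupled, tetracycline-inducible Hek293 Trex D2 line. Compound-only kinetic reads over 180 s flag agonists before dopamine addition.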
D2 antag – antagonizes the human D2 dopamine receptor | P14416 | HEK293 TREx D2 cells, calcium flux, dopamine EC80 | inhibition, % at 10 µM | hit rate 2% among 340,000; in the data active = inhibition above about 30%; inactive = below that, where a call was filed; note: 0% is about no effect
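Overnight-induced (tetracycline, 30 C) HEK293 T-REx cells carrying force-coupled D2 receive a no-wash calcium dye, then compound, then EC80 dopamine at 180 s; signals are read kinetically throughout.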
Numbers without * were called inactive; ? = inconclusive; / = no result given.

SMILES	D2 PAM-1	D2 ag-1	D2 ag-2	D2 PAM-2	D2 antag
CCOC(=O)C1CCN(C(=O)C2CCN(S(=O)(=O)c3c(C)noc3/C=C/c3ccc(C)cc3)CC2)CC1	/	/	1	-9	/
CCN(C(=O)CSc1n[nH]c(N)n1)c1cccc2ccccc12	-12	-1	/	/	/
Cc1c(C)c2ccc(OCC(=O)Nc3ccccn3)cc2oc1=O	-4	-3	0	10	36*
COc1ccc(-c2noc(-c3ccc(Cl)cc3[N+](=O)[O-])n2)cc1OC	89*	?	-1	18	0
CCOc1ccc(/C=N/NC(=O)c2ccccc2C)cc1CN1CC2CC(C1)c1cccc(=O)n1C2 (configuration not stated)	-3	2	-1	-2	8
O=C(NC1CCN(Cc2ccccc2)CC1)c1cccc(S(=O)(=O)Nc2ccc(F)cc2)c1	-6	2	0	-28	45*
COc1cccc(/C=N/NC(=O)CNC(=O)/C=C\c2ccccc2)c1O	2	3	0	-16	54*
COc1ccc(OC)c(NC(=O)c2ccc(CN3CCc4ccccc4C3)cc2)c1	-27	-3	0	-20	41*
CCOc1ccc(CNC(=O)C2CCCN(S(=O)(=O)N3CCC(C)CC3)C2)cc1OC (configuration not stated)	-3	0	/	/	/
CCc1nn(CC(=O)NC(C)CCc2ccccc2)c(=O)c2cc3c(OC)cccc3n12 (configuration not stated)	/	/	0	22	/
OCC1CCCCN1C(=S)NCc1ccco1 (configuration not stated)	?	0	1	-6	8
CCOC(=O)N1CCN(C(=O)c2ccc(Cn3c(=S)[nH]c4cc5c(cc4c3=O)OCO5)cc2)CC1	15	-1	0	5	31*
CC(=O)c1c(C)oc2c1cc(O)c1ccccc12	-7	0	0	-23	2
COc1ccccc1N1CCN(S(=O)(=O)CCNC(=O)COc2ccccc2)CC1	-17	0	/	/	/
Cc1oc(-c2ccccc2F)nc1CS(=O)(=O)CC(=O)NCCCN1CCN(C)CC1	-8	-1	1	0	10
CCOc1ccccc1OCCN1CCCC1	-65	-2	1	-1	-3
CC(=O)Oc1ccccc1N(C(C)=O)S(=O)(=O)c1ccc2ccccc2c1	-6	-2	1	0	-12
c1ccc(-c2nnc3n2N=C(c2ccc4c(c2)OCO4)CS3)nc1	-23	-3	-1	-12	-3
CC1CCCC(C)N1CCCNC(=O)c1ccc2nc(N3CCOCC3)sc2c1 (configuration not stated)	-15	-7	/	5	/
Cc1ccc(S(=O)(=O)NCCc2nnc(SCc3cccnc3)n2C)cc1	-6	-1	0	33*	11
COc1ccc(C)cc1S(=O)(=O)N(C)CC(=O)NCc1ccncc1	-2	-1	0	8	33*
COC(=O)c1cc2n(n1)CCN(Cc1ccc(OC)cc1)C2=O	-3	2	0	-4	-4
COc1ccc(C(=O)CCN2CCN(c3ccc(OC)cc3)CC2)cc1	-17	0	1	-15	31*
CCNc1ccc(Br)cc(C(=O)/C=C/c2c(Cl)cccc2Cl)c1=O	-20	-5	0	48*	-13
CCOc1ccc(CN2CCN(Cc3cccc4c3OCO4)CC2CCO)cc1 (configuration not stated)	-4	-5	1	-29	-28
SMILES	D2 PAM-1	D2 ag-1	D2 ag-2	D2 PAM-2	D2 antag
CCn1c(=O)c2cc(C(=O)N3CCN(c4cccc(Cl)c4)CC3)sc2c2ccccc21	/	/	-1	-11	/
COc1cccc(NC(=O)Cn2c(=O)n(CC(=O)NCc3ccc(C)cc3)c(=O)c3sccc32)c1	/	/	2	17	/
CCN(CC)c1ccc2cc(-c3nnc(-c4ccncc4)o3)c(=O)oc2c1	-12	-1	88*	/	66*
COc1ccc(-c2noc(CCC(=O)NCCCN3CCN(c4ccccc4F)CC3)n2)cc1	-5	-1	5	-15	84*
C=CCNC(=O)c1onc(CSc2ccc(F)cc2)c1C(=O)O	2	3	0	8	5
CCOC(=O)C1=NN(C(=O)c2ccc(C)cc2)C(O)(c2ccc(Cl)cc2)C1 (configuration not stated)	-14	-4	31*	-3	22
C=CCc1cccc(/C=N/NC(=O)C(C)Nc2cccc(C)c2)c1O (configuration not stated)	-12	-4	0	-9	31*
CC(C)c1ccc(NC(=O)CSc2n[nH]c(=O)n2-c2cccnc2)cc1	-3	2	0	5	31*
COC(=O)CSc1nnc(CNc2ccc(F)cc2)o1	-5	-2	0	3	11
CCOC(=O)Nc1ccc2c(c1)nc(CN1CCCCC1)n2C	/	/	0	-26	31*
COc1cccc(-n2c(SCC(N)=O)nc3ccccc3c2=O)c1	4	-1	5	11	28
CN(CCOc1ccc(F)cc1)Cc1ccccc1	-29	-2	-1	-7	19
O=C(O)CCC(=O)NNC(=O)CCC(=O)Nc1ccccc1	-3	-1	0	-5	40*
CCOC(=O)C1(Cc2ccccc2C(F)(F)F)CCN(C2CCSC2)CC1 (configuration not stated)	-14	-1	1	-24	50*
CCOc1ccccc1CNC(=O)CCc1cn(Cc2ccc(Cl)cc2)c2ccccc12	/	/	-2	-1	/
Cc1cc(C)c(NC(=O)c2ccc(CN3CCc4ccccc4C3)cc2)c(C)c1	-43	-1	8	-24	52*
COc1ccc(C)cc1NC(=O)c1ccc(CN2CCc3ccccc3C2)cc1	-14	-1	1	-13	26
NS(=O)(=O)c1ccc(NC(=S)Nc2ccn(Cc3cccc4ccccc34)n2)cc1	-6	-3	0	-19	42*
COc1ccc(CCNC(=O)c2[nH]c(C)c(C(C)=O)c2C)cc1OC	-14	0	-1	1	38*
COc1ccc(OC)c(NC(=O)c2c(NCc3ccc(C)o3)sc3c2CCC(C)C3)c1 (configuration not stated)	/	/	1	18	/
O=C(Cn1c(=O)[nH]c2ccccc2c1=O)N1CCN(Cc2ccc3c(c2)OCO3)CC1	-21	1	1	1	4
O=C(NC1CCCC1)c1ccccc1OCc1ccccc1	-7	1	1	4	-11
Cc1cc(NC(=O)CS(=O)(=O)c2ccc(Cl)cc2)no1	-7	-2	0	44*	2
CC(C)Cn1c(=S)[nH]c2cc(C(=O)O)ccc2c1=O	-8	-3	1	9	31*

Screens from PubChem BioAssay.
